Assay results from publication PMC7862700, “An all-to-all approach to the identification of sequence-specific readers for epigenetic DNA modifications on cytosine”.

Legend:
Test in all cases: DAPPL (digital affinity profiling via proximity ligation, sequencing); 10 mM Tris-HCl pH 7.5, 50 mM NaCl, 1 mM DTT, 4% glycerol, room temperature, 30 min; GST-TFs on glutathione beads, 16-mer random dsDNA library, 0.1% formaldehyde crosslink after washing; high values mean tight binding
Conditions in all cases: protein: recombinant; tags: N-terminal GST; dsDNA, one strand shown
ERF = target: T1, ERF (Homo sapiens, UniProt P50548 1-548)
T1 sequence: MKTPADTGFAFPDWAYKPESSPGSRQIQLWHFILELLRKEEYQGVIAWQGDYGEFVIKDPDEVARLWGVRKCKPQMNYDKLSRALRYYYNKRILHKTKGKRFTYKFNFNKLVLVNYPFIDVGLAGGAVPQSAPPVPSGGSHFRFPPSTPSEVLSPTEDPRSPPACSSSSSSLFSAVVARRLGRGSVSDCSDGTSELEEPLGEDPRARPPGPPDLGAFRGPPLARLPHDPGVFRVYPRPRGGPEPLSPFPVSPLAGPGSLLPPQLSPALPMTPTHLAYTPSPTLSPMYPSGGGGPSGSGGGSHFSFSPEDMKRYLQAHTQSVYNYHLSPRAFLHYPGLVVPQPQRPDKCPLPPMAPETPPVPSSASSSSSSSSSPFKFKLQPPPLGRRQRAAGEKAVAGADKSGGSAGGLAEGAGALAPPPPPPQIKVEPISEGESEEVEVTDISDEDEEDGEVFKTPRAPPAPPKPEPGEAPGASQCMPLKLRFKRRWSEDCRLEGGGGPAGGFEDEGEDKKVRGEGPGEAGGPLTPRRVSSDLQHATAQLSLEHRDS
Summary of the method: (§1)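 Human transcription factors fused to GST were expressed in yeast, captured on glutathione beads, given DNA barcodes and pooled with a GST-only negative control. Pools were incubated with 200 nmole of a 16-mer random double-stranded DNA library in Tris/NaCl/DTT/glycerol buffer at room temperature for 30 min. They were then washed, crosslinked with 0.1% formaldehyde, proximity-ligated (BsaI/T4 ligase, 1 h, 37 °C), PCR-amplified and sequenced on an Illumina NextSeq500. Binding signal is each 6-mer's read frequency for a factor divided by its frequency for the GST control.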

ETV3L = target: T2, ETV3L (Homo sapiens, UniProt Q6ZN32 1-361)
T2 sequence: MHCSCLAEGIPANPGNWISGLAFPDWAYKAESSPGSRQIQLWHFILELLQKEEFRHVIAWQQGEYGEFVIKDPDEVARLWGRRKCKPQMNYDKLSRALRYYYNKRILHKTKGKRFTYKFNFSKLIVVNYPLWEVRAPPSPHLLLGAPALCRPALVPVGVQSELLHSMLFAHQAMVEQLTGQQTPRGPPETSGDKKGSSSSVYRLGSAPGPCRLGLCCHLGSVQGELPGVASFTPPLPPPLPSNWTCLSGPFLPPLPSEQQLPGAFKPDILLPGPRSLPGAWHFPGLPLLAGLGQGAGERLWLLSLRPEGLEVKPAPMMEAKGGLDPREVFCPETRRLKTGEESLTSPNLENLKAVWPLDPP
Summary of the method: as §1

ETS2 = target: T3, ETS2 (Homo sapiens, UniProt P15036 1-469)
T3 sequence: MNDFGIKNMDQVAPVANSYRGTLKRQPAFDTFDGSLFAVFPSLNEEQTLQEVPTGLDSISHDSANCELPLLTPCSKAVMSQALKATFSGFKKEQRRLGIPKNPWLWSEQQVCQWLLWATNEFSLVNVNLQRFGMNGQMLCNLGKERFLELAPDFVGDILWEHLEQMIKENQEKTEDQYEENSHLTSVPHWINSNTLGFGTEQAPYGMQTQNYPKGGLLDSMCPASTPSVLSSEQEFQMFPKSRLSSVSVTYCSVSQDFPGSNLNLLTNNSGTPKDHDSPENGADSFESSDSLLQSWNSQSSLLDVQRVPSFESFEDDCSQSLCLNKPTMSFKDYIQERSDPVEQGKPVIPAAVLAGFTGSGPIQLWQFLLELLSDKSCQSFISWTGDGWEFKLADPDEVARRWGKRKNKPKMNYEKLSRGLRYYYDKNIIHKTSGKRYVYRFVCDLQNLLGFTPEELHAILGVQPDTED
Summary of the method: as §1

SPDEF = target: T4, SPDEF (Homo sapiens, UniProt O95238 1-335)
T4 sequence: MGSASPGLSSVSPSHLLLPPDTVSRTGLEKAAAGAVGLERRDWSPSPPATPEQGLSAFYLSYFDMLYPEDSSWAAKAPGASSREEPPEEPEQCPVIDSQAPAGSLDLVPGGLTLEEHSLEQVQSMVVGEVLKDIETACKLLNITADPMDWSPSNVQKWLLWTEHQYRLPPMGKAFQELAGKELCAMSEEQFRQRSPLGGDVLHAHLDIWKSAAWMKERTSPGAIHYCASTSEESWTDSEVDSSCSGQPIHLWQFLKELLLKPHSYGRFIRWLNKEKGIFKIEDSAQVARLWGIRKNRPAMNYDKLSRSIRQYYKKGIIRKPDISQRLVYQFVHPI
Summary of the method: as §1

ETV7 = target: T5, ETV7 (Homo sapiens, UniProt Q9Y603 1-341)
T5 sequence: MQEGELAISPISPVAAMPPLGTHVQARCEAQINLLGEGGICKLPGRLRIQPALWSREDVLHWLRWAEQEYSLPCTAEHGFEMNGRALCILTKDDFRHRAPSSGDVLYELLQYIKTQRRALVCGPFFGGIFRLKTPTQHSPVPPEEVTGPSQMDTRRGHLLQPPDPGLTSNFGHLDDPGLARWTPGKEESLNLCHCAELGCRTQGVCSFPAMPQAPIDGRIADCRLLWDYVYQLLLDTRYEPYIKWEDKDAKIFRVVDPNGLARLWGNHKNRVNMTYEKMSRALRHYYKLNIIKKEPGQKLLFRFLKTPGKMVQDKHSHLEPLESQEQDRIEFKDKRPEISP
Summary of the method: as §1

ELF5 = target: T6, ELF5 (Homo sapiens, UniProt Q9UKW6-2 1-255)
T6 sequence: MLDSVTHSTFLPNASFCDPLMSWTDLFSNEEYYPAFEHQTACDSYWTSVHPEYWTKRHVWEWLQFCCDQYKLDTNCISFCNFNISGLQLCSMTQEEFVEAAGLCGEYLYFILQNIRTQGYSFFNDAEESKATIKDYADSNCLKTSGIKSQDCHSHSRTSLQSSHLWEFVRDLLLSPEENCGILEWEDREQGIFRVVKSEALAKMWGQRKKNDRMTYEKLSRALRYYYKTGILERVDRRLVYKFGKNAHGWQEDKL
Summary of the method: as §1

ETV3 = target: T7, ETV3 (Homo sapiens, UniProt P41162-2 1-143)
T7 sequence: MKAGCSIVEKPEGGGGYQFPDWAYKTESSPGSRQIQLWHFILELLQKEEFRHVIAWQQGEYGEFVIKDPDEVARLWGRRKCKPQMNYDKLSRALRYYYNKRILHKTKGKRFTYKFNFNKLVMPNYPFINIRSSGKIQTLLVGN
Summary of the method: as §1

ETV6 = ETV6 (Homo sapiens, UniProt P41212 1-452)
ETV6, sequence (P41212 whole entry): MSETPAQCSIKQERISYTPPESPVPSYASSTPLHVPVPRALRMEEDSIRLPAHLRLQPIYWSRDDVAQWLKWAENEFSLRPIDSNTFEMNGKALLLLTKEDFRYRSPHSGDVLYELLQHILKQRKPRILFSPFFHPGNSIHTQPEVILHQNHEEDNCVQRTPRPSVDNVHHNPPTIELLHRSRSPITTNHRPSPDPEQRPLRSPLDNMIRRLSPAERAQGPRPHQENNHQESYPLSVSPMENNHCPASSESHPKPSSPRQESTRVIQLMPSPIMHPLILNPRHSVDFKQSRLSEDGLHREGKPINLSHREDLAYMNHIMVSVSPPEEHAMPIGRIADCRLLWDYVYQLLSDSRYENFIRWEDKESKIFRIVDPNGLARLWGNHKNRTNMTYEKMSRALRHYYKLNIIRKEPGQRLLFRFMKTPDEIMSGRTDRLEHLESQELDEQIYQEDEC
Summary of the method: as §1

## TCACTA
ERF
  binding signal: 1.24 fold enrichment (6-mer frequency, TF over GST control)
ETV3L
  binding signal: 1.18 fold enrichment (6-mer frequency, TF over GST control)
ETS2
  binding signal: 1.25 fold enrichment (6-mer frequency, TF over GST control)
SPDEF
  binding signal: 1.07 fold enrichment (6-mer frequency, TF over GST control)
ETV7
  binding signal: 1.23 fold enrichment (6-mer frequency, TF over GST control)
ELF5
  binding signal: 1.15 fold enrichment (6-mer frequency, TF over GST control)
ETV3
  binding signal: 1.05 fold enrichment (6-mer frequency, TF over GST control)
ETV6
  binding signal: 1.06 fold enrichment (6-mer frequency, TF over GST control)

## TCTACG
ERF
  binding signal: 1.46 fold enrichment (6-mer frequency, TF over GST control)
ETV3L
  binding signal: 1.4 fold enrichment (6-mer frequency, TF over GST control)
ETS2
  binding signal: 1.41 fold enrichment (6-mer frequency, TF over GST control)
SPDEF
  binding signal: 1.33 fold enrichment (6-mer frequency, TF over GST control)
ETV7
  binding signal: 1.36 fold enrichment (6-mer frequency, TF over GST control)
ELF5
  binding signal: 1.35 fold enrichment (6-mer frequency, TF over GST control)
ETV3
  binding signal: 1.32 fold enrichment (6-mer frequency, TF over GST control)
ETV6
  binding signal: 1.2 fold enrichment (6-mer frequency, TF over GST control)

## ATTAGC
ERF
  binding signal: 1.09 fold enrichment (6-mer frequency, TF over GST control)
ETV3L
  binding signal: 1.13 fold enrichment (6-mer frequency, TF over GST control)
ETS2
  binding signal: 1.13 fold enrichment (6-mer frequency, TF over GST control)
SPDEF
  binding signal: 1.09 fold enrichment (6-mer frequency, TF over GST control)
ETV7
  binding signal: 1.17 fold enrichment (6-mer frequency, TF over GST control)
ELF5
  binding signal: 1.1 fold enrichment (6-mer frequency, TF over GST control)
ETV3
  binding signal: 1.16 fold enrichment (6-mer frequency, TF over GST control)
ETV6
  binding signal: 1.1 fold enrichment (6-mer frequency, TF over GST control)

## TAACGG
ERF
  binding signal: 1.04 fold enrichment (6-mer frequency, TF over GST control)
ETV3L
  binding signal: 1.04 fold enrichment (6-mer frequency, TF over GST control)
ETS2
  binding signal: 1.1 fold enrichment (6-mer frequency, TF over GST control)
SPDEF
  binding signal: 1.1 fold enrichment (6-mer frequency, TF over GST control)
ETV7
  binding signal: 1.06 fold enrichment (6-mer frequency, TF over GST control)
ELF5
  binding signal: 1.07 fold enrichment (6-mer frequency, TF over GST control)
ETV3
  binding signal: 1.1 fold enrichment (6-mer frequency, TF over GST control)
ETV6
  binding signal: 1.14 fold enrichment (6-mer frequency, TF over GST control)

## GAATCC
ERF
  binding signal: 1.12 fold enrichment (6-mer frequency, TF over GST control)
ETV3L
  binding signal: 1.11 fold enrichment (6-mer frequency, TF over GST control)
ETS2
  binding signal: 1.13 fold enrichment (6-mer frequency, TF over GST control)
SPDEF
  binding signal: 1.54 fold enrichment (6-mer frequency, TF over GST control)
ETV7
  binding signal: 1.18 fold enrichment (6-mer frequency, TF over GST control)
ELF5
  binding signal: 1.03 fold enrichment (6-mer frequency, TF over GST control)
ETV3
  binding signal: 1.14 fold enrichment (6-mer frequency, TF over GST control)
ETV6
  binding signal: 1.08 fold enrichment (6-mer frequency, TF over GST control)

## ACAAAC
ERF
  binding signal: 1.11 fold enrichment (6-mer frequency, TF over GST control)
ETV3L
  binding signal: 1.08 fold enrichment (6-mer frequency, TF over GST control)
ETS2
  binding signal: 1.22 fold enrichment (6-mer frequency, TF over GST control)
SPDEF
  binding signal: 1.15 fold enrichment (6-mer frequency, TF over GST control)
ETV7
  binding signal: 1.11 fold enrichment (6-mer frequency, TF over GST control)
ELF5
  binding signal: 1.12 fold enrichment (6-mer frequency, TF over GST control)
ETV3
  binding signal: 1.09 fold enrichment (6-mer frequency, TF over GST control)
ETV6
  binding signal: 1.15 fold enrichment (6-mer frequency, TF over GST control)

## TTTAAT
ERF
  binding signal: 1.33 fold enrichment (6-mer frequency, TF over GST control)
ETV3L
  binding signal: 1.37 fold enrichment (6-mer frequency, TF over GST control)
ETS2
  binding signal: 1.37 fold enrichment (6-mer frequency, TF over GST control)
SPDEF
  binding signal: 1.17 fold enrichment (6-mer frequency, TF over GST control)
ETV7
  binding signal: 1.46 fold enrichment (6-mer frequency, TF over GST control)
ELF5
  binding signal: 1.28 fold enrichment (6-mer frequency, TF over GST control)
ETV3
  binding signal: 1.21 fold enrichment (6-mer frequency, TF over GST control)
ETV6
  binding signal: 1.28 fold enrichment (6-mer frequency, TF over GST control)

## TGGTCC
ERF
  binding signal: 1.19 fold enrichment (6-mer frequency, TF over GST control)
ETV3L
  binding signal: 1.1 fold enrichment (6-mer frequency, TF over GST control)
ETS2
  binding signal: 1.23 fold enrichment (6-mer frequency, TF over GST control)
SPDEF
  binding signal: 1.26 fold enrichment (6-mer frequency, TF over GST control)
ETV7
  binding signal: 1.18 fold enrichment (6-mer frequency, TF over GST control)
ELF5
  binding signal: 1.19 fold enrichment (6-mer frequency, TF over GST control)
ETV3
  binding signal: 1.28 fold enrichment (6-mer frequency, TF over GST control)
ETV6
  binding signal: 1.18 fold enrichment (6-mer frequency, TF over GST control)
